Screens from PubChem BioAssay.
TIM10 inh – TIM10 yeast growth inhibition | 1.4% of 330,000 active | S. cerevisiae TIM10 strain growth, BacTiter-Glo luminescence, 24 h | inhibition, % at 10 µM | AID 463195;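 active = inhibition of 40% or more at the single tested concentration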;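 also: wild-type TIM10 isogenic control strain grown at permissive 25 °C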
tim23-1 inh – tim23-1 yeast growth inhibition. S. cerevisiae tim23-1 growth, BacTiter-Glo luminescence, 24 h. inhibition, % at 20 µM. 1.3% of 330,000 active;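 active = growth inhibition of the mutant yeast at or above 50%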;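 also: temperature-sensitive mutant grown at 25 °C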
tim10-1 inh – growth inhibitors of tim10-1 mutant yeast. AID 463190. inhibition, % at 20 µM. S. cerevisiae tim10-1 ts strain growth, BacTiter-Glo, 24 h. 2.2% of 330,000 active;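 active = inhibition of at least 40%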;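 also: mutant grown at 25 °C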
PfHsp90 yeast 2 – inhibits growth of yeast expressing Plasmodium falciparum Hsp90; inhibition, % at 9.4 µM; S. cerevisiae expressing PfHsp90, BacTiter-Glo ATP, 48 h; yeast lacking PDR1 and PDR3 efflux regulators; AID 504621; 0.32% of 310,000 active;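 active = every replicate shows inhibition above about 80%, whatever the replicate mean, limit read from the data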
Beta2AR agonist – agonists of human beta-2 adrenergic receptor inducing internalization; response, % (test concentration not listed); Am2.2-beta2AR cells, FAP receptor internalization, flow cytometry; P07550; AID 504454; 0.43% of 340,000 active;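 active = response above a set limit, near 3 SD of response in nonfluorescent compounds, cut at about 42% in these data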
Target sequence (P07550 whole entry, looked up): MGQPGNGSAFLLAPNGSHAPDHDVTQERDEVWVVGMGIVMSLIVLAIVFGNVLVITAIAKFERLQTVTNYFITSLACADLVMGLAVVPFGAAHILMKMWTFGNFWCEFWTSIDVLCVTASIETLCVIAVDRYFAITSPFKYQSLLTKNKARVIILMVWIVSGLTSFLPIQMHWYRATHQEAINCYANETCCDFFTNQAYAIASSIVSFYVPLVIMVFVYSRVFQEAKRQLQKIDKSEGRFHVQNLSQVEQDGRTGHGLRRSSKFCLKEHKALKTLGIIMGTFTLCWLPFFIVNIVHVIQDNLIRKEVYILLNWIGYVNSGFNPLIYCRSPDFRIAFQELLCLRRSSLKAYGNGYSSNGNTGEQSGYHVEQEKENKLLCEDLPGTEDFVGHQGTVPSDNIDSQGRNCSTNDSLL
tim10-1 confirm – tim10-1 yeast growth inhibition, confirmed. S. cerevisiae tim10-1 ts strain growth, BacTiter-Glo, 24 h. 56% of 7,400 active. AID 463213. inhibition, % at 20 µM. shares compounds with tim10-1 inh;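 active = inhibition of yeast growth at or above a set limit in either of two repeat tests at 20 µM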;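 also: tim10-1 mutant grown at permissive 25 °C to find synthetic lethal compounds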
TIM10 conf – confirmation of TIM10 yeast growth inhibitors; S. cerevisiae tim10 strain growth, BacTiter-Glo luminescence, 24 h; 63% of 4,600 active; shares compounds with TIM10 inh; inhibition, % at 10 µM;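 active = inhibition of yeast growth at or above a set limit in either of two replicates at 10 µM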; also: this counterscreen used the strain with wild-type TIM10
tim23-1 conf – confirmation of tim23-1 mutant yeast growth inhibitors; inhibition, % at 20 µM; S. cerevisiae tim23-1 growth, BacTiter-Glo luminescence, 24 h; 83% of 4,400 active; AID 463218; shares compounds with tim23-1 inh;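 active = inhibition above about 39% in either of two replicate wells at 20 µM, limit read from the data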;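 also: temperature-sensitive tim23-1 mutant grown at 25 °C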
Large screens that a line does not name were inactive (follow-up assays come after a bar, where shown). In the library only some 3.8% were active in any assay of this set; here they are far more common.

CC(C)C(c1nnnn1Cc1ccccc1)N1CCN(Cc2ccco2)CC1 (stereo unspecified)	none
COC(=O)C1CN(Cc2ccccc2)C(=O)C1=O (stereo unspecified)	none (no result: TIM10 inh, tim23-1 inh, tim10-1 inh)
Cc1ccc(/C=C2\Oc3cc(OC(=O)N4CCOCC4)ccc3C2=O)cc1	none
COc1ccc2cc(C(=O)CS(=O)(=O)c3ccccc3)c(=O)oc2c1	none
Oc1ccc(/C=N/NC(=S)NCc2ccco2)cc1	none
CCc1[nH]nc2c1C(c1ccc(Br)s1)C(C#N)=C(N)O2 (stereo unspecified)	TIM10 inh 74.7, tim23-1 inh 82.2, tim10-1 inh 85.5 | tim10-1 confirm 82.9 | TIM10 conf inactive | tim23-1 conf 79.9
COC(=O)N1C(=O)[C@](c2ccccc2)(C(C)C)N1C(=O)OC	none
O=C(COc1ccccc1C(=O)O)Nc1ccc(SC(F)F)cc1	none
COC(=O)c1c(NC(=O)c2cccc(S(=O)(=O)N3CCN(C)CC3)c2)sc(C)c1C	tim23-1 inh 55, tim10-1 inh 57 (no result: PfHsp90 yeast 2) | tim10-1 confirm 42 | tim23-1 conf 47
Cc1ccc(C)c(Oc2ncnc(N)c2[N+](=O)[O-])c1	none
CC[C@@]1(C(=O)OC)N[C@H](CN(C)S(=O)(=O)c2ccc(-c3ccccc3)cc2)[C@@H]2C(=O)N(Cc3ccccc3)C(=O)[C@@H]21	none
Cc1ccc(C(=O)c2coc3c2C(=O)C(=O)c2ccccc2-3)cc1	TIM10 inh 97, tim23-1 inh 85, tim10-1 inh 93, PfHsp90 yeast 2 141 | tim10-1 confirm 94 | TIM10 conf 96 | tim23-1 conf 95
Cc1ccc(NC(=O)C(=O)c2ccc(C)cc2)cc1	none
COc1cccc(CNC(=O)C2CCN(S(=O)(=O)c3ccc4c(c3)CC(C)N4C(=O)C3CC3)CC2)c1 (stereo unspecified)	none
O=C(CCc1ccc(Oc2cc([N+](=O)[O-])cc([N+](=O)[O-])c2)cc1)N1CCCCCC1	TIM10 inh 45, tim23-1 inh 51, tim10-1 inh 43 | tim10-1 confirm 39 | TIM10 conf 42 | tim23-1 conf 50
O=c1oc(Cl)c(Cl)c2ccccc12	tim23-1 inh 64, tim10-1 inh 45, Beta2AR agonist 62 | tim10-1 confirm inactive | tim23-1 conf 88
CCCCNC(=S)N(CCN(C)C)Cc1cc2cc3c(cc2[nH]c1=O)OCCO3	none
C[C@H](CO)N1C[C@H](C)[C@@H](CN(C)S(=O)(=O)c2cn(C)cn2)Oc2c(NS(=O)(=O)c3cn(C)cn3)cccc2C1=O	none
O=C1NC(NS(=O)(=O)c2ccccc2)(C(F)(F)F)C(=O)N1c1cccc(Cl)c1 (stereo unspecified)	none
O=c1oc(-c2ccccc2Br)nc2ccccc12	tim23-1 inh 59, tim10-1 inh 49 | tim10-1 confirm 40 | tim23-1 conf 71
CC(C)CNC(=S)NC(=O)c1ccc([N+](=O)[O-])cc1	tim23-1 inh 52.7 | tim10-1 confirm 32.1 | tim23-1 conf 42.5
Cc1ccc(S(=O)(=O)N[C@@H](Cc2ccccc2)C(=O)N2CCC(C(=O)N[C@@H](CC(C)C)C(=O)O)CC2)cc1	none
COc1cc(/C=N/NC(=S)NC2CC3CC2C2C=CCC32)ccc1O (stereo unspecified)	tim23-1 inh 75.3, tim10-1 inh 53.3 | tim10-1 confirm 42.2 | tim23-1 conf 62.5
Cc1cc(C)c(S(=O)(=O)c2ccccc2)c(OC(=O)c2cc(F)c(F)cc2Cl)n1	TIM10 inh 45.2, tim23-1 inh 66.1, tim10-1 inh 48.3 | tim10-1 confirm 33.0 | TIM10 conf inactive | tim23-1 conf 72.3
N/C(=N\OC(=O)c1ccccc1Cl)c1ccccc1	TIM10 inh 46.6, tim23-1 inh 57.1, tim10-1 inh 51.7 | tim10-1 confirm 54.9 | TIM10 conf 42.6 | tim23-1 conf 51.5
C/C(=N\OCc1ccc(C#N)cc1)c1ccccc1	none
COc1ccc(Nc2nc(-c3ccncc3)nc3ccccc23)cc1	none
